Measurements from PubChem BioAssay (NCATS).
Results filed as inconclusive are left out. A call without a number means that no potency is given here. Unmarked numbers belong to inactive results. Activity calls are given as the source filed them. Calls follow the shape of the dose curve; as a rule, active = well fitted activation curve with a large enough effect; inconclusive = small, poorly fitted or top-dose-only effect, or another doubt; inactive = no such curve, though single readings can be large or run the other way.

Each compound was assayed against Rap guanine nucleotide exchange factor 3 (Homo sapiens) (UniProt O95398) (assay: Counterscreen qHTS for agonist of cAMP-regulated guanine nucleotide exchange factor 3 (EPAC1) (AID 1645889; also: nearly all actives have a fitted effect of over 40% in size)). Conditions: EPAC1 Rap1B-BODIPY-GDP exchange, fluorescence; series mostly up to 154 µM.
Procedure, shortened: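 Measured: fluorescence of BODIPY-GDP bound to Rap1B, which falls as exchange proceeds. Conditions include 50 uM competing GDP, 5 and 30 min reads, and a later cAMP challenge for antagonist detection.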
Potency is read from the fitted curve at half-maximal effect.

Structure (SMILES)	Potency	activation
COc1ccccc1NC(=O)Cc1ccc(-c2ccccc2)cc1	inactive	–
CCCc1nn2c(=O)cc(COC(=O)c3ccc(NC(=O)COc4ccccc4F)cc3)nc2s1	inactive	–
Nc1cccc2c(O)cc(S(=O)(=O)O)cc12	79.4 µM (active)	–
CCn1cc(C=C2C(=O)c3ccccc3C2=O)c2ccccc21	inactive	–
CCN(CC)c1ccc(/C=c2\sc3nc4ccccc4n3c2=O)c(O)c1	56.2 µM (active)	–
CN(Cc1ccccc1)c1nc(-c2ccc(F)cc2)cc(C(F)(F)F)n1	inactive	–
COc1ccc(Cn2c(=O)cc(C)[nH]c2=S)cc1	–	-6.93% [at 30.8 µM]
CCC(=O)N1CCc2cc(CNC(=O)c3ccccc3C)ccc21	inactive	–
Cc1cc(C)c(S(=O)(=O)N(C)c2ccccc2)c(C)c1	inactive	–
CCc1ccc[n+](-c2[nH]c(=O)sc2/C=N/NC([S-])=Nc2ccccc2)c1	50.1 µM (active)	–
